Measured values from PubChem BioAssay (EPA / NIEHS).
Records with an inconclusive call do not appear. Activity calls are given as the source filed them. The calls were made as follows: active = hit-call score of the fitted dose curve at least 0.9, where 1 is the maximum; inconclusive = response in the unintended direction; inactive = score below 0.9.

These compounds were tested on HMG-CoA synthase (HMGCS2), HMGCS2 (gene 3158) (assay: CLD_HMGCS2_24hr: CellzDirect (CLD) Gene Expression Assay for HMG-CoA synthase (HMGCS2) at 24 hours (AID 2283691)).
Description: CLD_24hr is a cell-based, multiplexed-readout assay that uses hepatocyte, a human liver primary cell, with measurements taken at 24 hours after chemical dosing in a 96-well plate.CLD_HMGCS2_24hr is one of 16 assay component(s) measured or calculated from the CLD_24hr assay. It is designed to make measurements of mRNA induction, a form of inducible reporter, as detected with chemiluminescence signals by Quantitative Nuclease Protection Assay (qNPA) technology.Data from the assay component CLD_HMGCS2_24hr was analyzed at the endpoint, CLD_HMGCS2_24hr, in the positive analysis fitting direction relative to DMSO as the negative control and baseline of activity. Using a type of inducible reporter, gain-of-signal activity can be used to understand changes in the reporter gene as they relate to the gene HMGCS2. Furthermore, this assay endpoint can be referred to as a primary readout. To generalize the intended target to other relatable targets, this assay endpoint is annotated to the lyase intended target family, where subfamily is HMG-CoA synthase.
Human hepatocyte cultures were treated daily for two consecutive days with fresh dosing solutions containing appropriate concentrations of the 320 ToxCast chemicals (chemical identities were blinded to CellzDirect and other ToxCast collaborators), vehicle control (0.2% DMSO), and positive control inducers as summarized in Table 1. Due to the large number of treatment groups and chemicals examined, the ToxCast chemicals were divided into two groups (spanning two independent cultures of hepatocytes from separate donor preparations (Hu778: ToxCast plates 1 and 2; Hu776: ToxCast plates 3 and 4). Each preparation of human hepatocyte cultures was treated with respective vehicle control, medium only control, set of six positive controls/reference chemicals for the five hepatic receptor pathways, and a subset of eight of the ToxCast chemicals (indoxacarb, pyrithiobac-sodium, norflurazon, cyhalofop-butyl, methomyl, thiram, acetochlor, and propiconazole). These replicate data, coupled with internal replicates designed within the blinded ToxCast chemical library, provided additional data to evaluate interindividual differences between hepatocyte preparations and their potential impact on chemical profiles.Cell morphology and integrity were evaluated using phase-contrast microscopy as an indicator of hepatocyte cell health (Tyson & Green, 1987). Cultures for each treatment group (i.e., media, vehicle [0.2% DMSO], positive control inducers [multiple concentrations], and the ToxCast chemicals [multiple concentrations]) were observed and cell morphology was assessed relative to vehicle control cultures at each harvest time point (0, 6, 24, or 48 h). […] Images were evaluated at the conclusion of the study to assess changes in cell integrity and account for the effects of chemical exposure on uncharacteristic changes in concentration-dependent gene expression profiles. The results from these determinations of apparent cytotoxicity were annotated (yes/no) alongside the corresponding qNPA data for reference.At the conclusion of each treatment period, hepatocyte cultures (96-well) were washed with 1 volume of HBSS, lysed by addition of 25 ul ArrayPlate lysis buffer (HTG, Tucson, AZ), and 70 ul/well of Denaturation Oil, denatured by incubation at 95C for 10 min, and frozen at approximately -70C until analysis by nuclease protection assay (qNPA) (Roberts et al., 2007). For qNPA analysis, cell lysates were thawed at 50C for approximately 30 min, qNPA probes were added, and samples were incubated at 95C for 10 min to begin the detection process by denaturing the target RNA, dissociating the duplexes and secondary structure hybridization. At the conclusion of the hybridization period, S1 nuclease reagent was added to each sample to digest all nonprotected nucleotides at 50C for 60-90 min. […]
With `COc1c(Cl)ccc(Cl)c1C(=O)O` the outcome was “inactive”. In the case of `CCOC(=O)NCCOc1ccc(Oc2ccccc2)cc1`, the outcome is reported as “inactive”. For `CCOC(=O)C(C)Oc1ccc(Oc2nc3ccc(Cl)cc3o2)cc1` (centres undefined), the outcome was “inactive”. For `Oc1ccc(C(c2ccc(O)cc2)C(Cl)(Cl)Cl)cc1`, the outcome was “inactive”. For `COC(=O)c1ccccc1C(=O)O`, the outcome was “inactive”. With `N#CSCSc1nc2ccccc2s1` the outcome was “inactive”. For `C#CCOC(=O)[C@@H](C)Oc1ccc(Oc2ncc(Cl)cc2F)cc1`, the outcome was “inactive”. `CCCOC(=O)c1ccc(C(=O)OCCC)nc1` was tested, and the outcome was “inactive”. `CCOC(=O)C(C)Oc1ccc(Oc2cnc3cc(Cl)ccc3n2)cc1` (centres undefined) was tested, and the outcome was “inactive”. `O=C(O)C1(C(=O)Nc2ccc(Cl)cc2Cl)CC1` was tested, and the AC50 was 34.9 µM (active). `CC(C)(c1ccc(O)cc1)c1ccc(O)cc1` was tested, and the outcome was “inactive”. In the case of `CCOC(=O)COc1cc(-n2ncc(C(F)(F)F)c(C)c2=O)c(F)cc1Cl`, the outcome is reported as “inactive”. For `CCSC(=O)N(CC(C)C)CC(C)C`, the outcome was “inactive”. With `CCCCOC(=O)[C@@H](C)Oc1ccc(Oc2ccc(C(F)(F)F)cn2)cc1` the outcome was “inactive”. In the case of `CCCOC(=O)NCCCN(C)C`, the outcome is reported as “inactive”. For `OB(O)O`, the outcome was “inactive”. For `COC(=O)c1ccc(CNS(C)(=O)=O)cc1S(=O)(=O)NC(=O)Nc1nc(OC)cc(OC)n1`, the outcome was “inactive”. In the case of `COC(=O)c1c(Cl)nn(C)c1S(=O)(=O)NC(=O)Nc1nc(OC)cc(OC)n1`, the outcome is reported as “inactive”. `CCCCC(CC)COC(=O)c1ccccc1C(=O)O` (centres undefined) was tested, and the outcome was “inactive”. `COC(=O)c1ccccc1S(=O)(=O)NC(=O)Nc1nc(OC(F)F)cc(OC(F)F)n1` was tested, and the outcome was “inactive”. With `CSC(=O)c1cccc2nnsc12` the AC50 was 7.33 µM (active). With `CCCCOC(=O)C(C)Oc1ccc(Oc2ccc(C(F)(F)F)cn2)cc1` (centres undefined) the outcome was “inactive”. In the case of `c1ccc(Nc2ccccc2)cc1`, the outcome is reported as “inactive”. For `CCC(C)OC(=O)N1CCCCC1CCO` (centres undefined), the outcome was “inactive”.
